Assay outcomes from PubChem.
TMEM16A inh: mouse TMEM16A channel inhibition, primary screen | Q8BHY3 | HEK293 TMEM16A/YFP iodide influx fluorescence, ionomycin | normalized B-score (activity score, 25-100; higher = stronger inhibition) at 10 µM | hit rate 1.2% among 310,000;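 active = ratio plate-corrected score three or more library SD toward inhibition, starting fluorescence score within five deviations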;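 also: score derived from kinetic fluorescence span divided by baseline fluorescence per well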
TLR4-MyD88 BLA: blocks binding of human TLR4 to MyD88 | HeLa CL3-4 TLR4/MyD88 BLA complementation, FRET ratio | hit rate 0.18% among 200,000 | inhibition, % at 8.4 µM; in the data active = inhibition above about 25%;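 also: 0% = vehicle and 100% = reference inhibitor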
TMEM16A act: activates or potentiates the mouse TMEM16A chloride channel; Q8BHY3; B-score at 10 µM; HEK293 TMEM16A/YFP-H148Q/I152L, iodide quench fluorescence; active compounds read low; hit rate 0.3% among 340,000;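 active = fluorescence-ratio B-score plate-corrected deviation score at least 3 library SD below zero, with starting fluorescence score within 5 deviations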;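 also: channel opened by trigger with iodide after compound preincubation; score built on the fluorescence ratio of max minus min over baseline; more negative score means more quench and so TMEM16A activation or potentiation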
HTR2A ag: mouse HTR2A agonism via beta-arrestin recruitment. CHO-K1 mHTR2A beta-arrestin complementation, luminescence; percent of 30 µM serotonin response. activation, % at 7.6 µM. hit rate 0.66% among 360,000. AID 624169;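 active = activation above a run cutoff, the mean activation of all tested compounds plus 3 SD, cut at about 14% in these data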;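 also: 0% = plate median of compound wells and 100% = 30 µM serotonin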
Target sequence (P35363 whole entry, looked up): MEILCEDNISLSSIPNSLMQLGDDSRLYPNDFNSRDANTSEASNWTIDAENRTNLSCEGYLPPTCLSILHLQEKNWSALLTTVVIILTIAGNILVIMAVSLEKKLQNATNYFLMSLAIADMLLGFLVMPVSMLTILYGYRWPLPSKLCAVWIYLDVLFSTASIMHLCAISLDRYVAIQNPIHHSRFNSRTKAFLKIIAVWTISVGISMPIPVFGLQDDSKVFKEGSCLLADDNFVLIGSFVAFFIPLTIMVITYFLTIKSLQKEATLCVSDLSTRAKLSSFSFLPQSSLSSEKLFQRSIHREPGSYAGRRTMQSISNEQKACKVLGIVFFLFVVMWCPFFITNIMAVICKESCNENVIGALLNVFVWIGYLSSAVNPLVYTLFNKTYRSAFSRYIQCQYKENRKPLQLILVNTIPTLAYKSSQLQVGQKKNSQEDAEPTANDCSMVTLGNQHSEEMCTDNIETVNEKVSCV
NOD2-RIPK2 inh: inhibitors of human NOD2-RIPK2 interaction | CHO BLA complementation NOD2-RIPK2, CCF4 ratio | inhibition, % at 4.98 µM | hit rate 0.38% among 360,000 | AID 624267; in the data active = inhibition above about 21%;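 also: 0% = vehicle only and 100% = reference blocker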
TLR9-MyD88 block: inhibitors of human TLR9-MyD88 binding; Q9NR96+Q99836; CHO BLA complementation TLR9-MyD88, CCF4 FRET ratio; inhibition, % at 4.98 µM; hit rate 0.21% among 340,000;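 active = inhibition above the mean over all tested compounds plus 3 SD, cut at about 21% in these data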;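 also: 0% = DMSO only wells and 100% = clavulanate BLA inhibitor control wells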
TMEM16A reconf: re-confirmation of mouse TMEM16A chloride channel inhibitors; shares compounds with TMEM16A inh; HEK293 TMEM16A/YFP-H148Q, iodide quench fluorescence; ionomycin added to raise cell calcium; inhibition, % at 10 µM; hit rate 39% among 2,300; AID 652189;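 active = mean duplicate percent inhibition, scaled so buffer wells are 0 and the reference blocker 100, over three buffer SD above buffer mean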
TMEM16A Ca cntr: alters calcium mobilization in TMEM16A HEK293 cells, counter-screen; shares compounds with TMEM16A inh; TMEM16A/YFP HEK293, Fluo4 calcium mobilization; calcium response (% of ionomycin), % at 10 µM; hit rate 2% among 2,300;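 active = duplicate-averaged calcium signal over 20% of the ionomycin maximum, relative to buffer baseline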;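 also: each well's signal is peak minus trough fluorescence divided by its pre-addition baseline; 0% = buffer wells and 100% = ionomycin wells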
YFP-HEK293 quench: acts in parental YFP-HEK293 cells lacking TMEM16A, counter-screen | iodide YFP quench, ionomycin | shares compounds with TMEM16A inh | AID 652233 | 2,300 tested, under 10 active | YFP ratio F(max-min)/F0 at 10 µM;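 active = yellow fluorescent protein signal ratio exceeding the buffer control mean by over 5 SD of those controls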;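 also: ratio is mean of duplicate wells from kinetic YFP trace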
ClC-1 inh: rat ClC-1 inhibition, TMEM16A specificity screen; shares compounds with TMEM16A inh; CHO ClC-1-YFP, iodide influx fluorescence quench; iodide control reads 0, buffer control 100; ratio percent, % at 10 µM; 2,300 tested, under 10 active; AID 652236;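 active = duplicate-mean ratio percent above the mean of iodide-only control wells, which defines zero, plus 5 of their SD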;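 also: higher percent means stronger block of ClC-1 iodide influx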
Numbers without * were called inactive; i = inactive; . = no result given; ! = a repeat was not active. In the library only some 2.4% were active in any assay of this set; here they are far more common.

SMILES	TMEM16A inh	TLR4-MyD88 BLA	TMEM16A act	HTR2A ag	NOD2-RIPK2 inh	TLR9-MyD88 block	TMEM16A reconf	TMEM16A Ca cntr	YFP-HEK293 quench	ClC-1 inh
COc1ccc(N=NC2=C(O)CC(C)(C)CC2=O)cc1	i	-8	i	1	10	-1	.	.	.	.
O=C(O)CNS(=O)(=O)c1ccc2c3c(cccc13)C(=O)N2	i	.	i	-2	5	-2	.	.	.	.
CC(C)=CCc1cc(-c2oc3cc(O)cc(O)c3c(=O)c2O)ccc1O	i	.	i	0	-6	2	.	.	.	.
CC(C)c1ccc(NC(=S)Nc2ccc(OC(F)(F)F)cc2)cc1	i	-21	i	-2	-10	-4	.	.	.	.
O=C(C1=C(O)/C(=C/c2ccc(O)cc2)CCC1)C(F)(F)F	25*	-10	i	3	6	3	i	i	-0.93	-21
O=C(c1cccc(C(F)(F)F)c1)N1CCC(O)(CS(=O)(=O)Cc2ccccc2)CC1	100*	-13	i	5	4	0	i	i	-1.1	-3
O=S(=O)(Nc1nc2ccccc2nc1N1CCN(c2ccccc2)CC1)c1ccc(F)cc1	i	0	i	4	-5	-10	32%*	i	-0.86	-14
O=C(NCCCc1ccccc1)C(=O)NCC1OCCN1S(=O)(=O)c1ccc(F)cc1 (configuration not stated)	25*	.	i	3	-1	5	i	i	-1	-8
COc1ccccc1OCC(=O)NNc1c2ccccc2nc2ccccc12	25*	.	i	-4	-4	3	17%*	i	-1	-4
COCCN(C(=S)Nc1ccc(C(C)C)cc1)C(C)c1cccs1 (configuration not stated)	25*	15	i	-3	-2	-4	i	i	-0.85	-13
CCCCCNC(=O)C(c1cc2ccccc2o1)n1c(=O)c(-c2ccco2)nc2ccccc21 (configuration not stated)	.	.	.	-2	-12	.	.	.	.	.
COc1cc(NS(=O)(=O)c2ccc(OC)c(C)c2C)c(OC)cc1Cl	25*	-18	i	-5	-1	-1	54%*	i	-0.72	-4
Cc1nn(C(C)C(=O)NCc2ccccc2F)c(=O)c2nn(-c3ccccc3)c(C)c12 (configuration not stated)	i	.	i	-6	-1	-8	.	.	.	.
N#C/C(=N\Nc1c(Cl)cccc1Cl)C(=O)NN	25*	-10	i	-1	3	-20	i	i	-0.87	-12
Cc1cc(O)c(C2=Nc3ccccc3SC(c3ccc(Cl)cc3)C2)c(=O)o1 (configuration not stated)	i	5	i	-4	-2	5	.	.	.	.
N#Cc1c(NC(=O)CN2CCN(C(=O)c3ccco3)CC2)sc2c1CCCCC2	25*	4	i	-3	3	-3	i	i	-1.2	-18
CC(C)CC(=O)/C(=C/c1ccc(N(C)C)cc1)n1cncn1	i	.	i	1	6	9	.	.	.	.
CCC(O)C1CCN(C(=O)c2cc(COc3ccc4ncccc4c3)on2)CC1 (configuration not stated)	100*	-4	i	1	-3	.	i	i	-1.1	-20
CC[C@H](CO)Oc1cc(NCc2cccc(N)c2)c2ncn(C(C)C)c2c1	.	.	.	-1	0	.	.	.	.	.
COc1ccc(CCNC(=O)C/C(C)=N/NC(=O)C23CC4CC(CC(C4)C2)C3)cc1OC	i	-4	i	-9	12	7	.	.	.	.
CCOC(=O)N1CCC(NC(=O)C(CC(C)C)NC(=O)C2CCC(C)CC2)CC1 (configuration not stated)	100*	9	i	5	-9	0	i	i	-1.1	-2
